# From PubChem BioAssay
# HCV inh: inhibitors of hepatitis C virus infection; AID 651820; 340,000 tested, 3.4% active; Potency, µM (titrated, usually from 41.8 µM), for the others: at the top dose activity change, negative = inhibition, usual class: inhibitors; Huh7.5.1 HCVcc-Cre infection, luciferase reporter, 44 h; note: % is set by controls: 0 for no effect and ±100 for the full control effect
#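 Antiviral activity was scored by luciferase reporter output from cells infected with HCVcc-Cre (~0.5 moi) in presence of compound, 44 h infection period, cells seeded 1,000/well 4 h prior.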
# Vaccinia Venus: inhibitors of vaccinia virus (Venus reporter); Vaccinia virus Venus reporter expression, fluorescence; Potency, µM (series often up to 36.5 µM), for inactives: at the top dose activity change, negative = inhibition, hits mostly inhibitors; 330,000 tested, 0.46% active; AID 720580; calls by dose curve; tested in A549 cells; note: % is set by controls: 0 for no effect and ±100 for the full control effect; nearly all actives have a fitted effect of over 30% in size
# Vaccinia mCherry: inhibitors of vaccinia virus infection (mCherry reporter signal); 310,000 tested, 0.63% active; Potency, µM (titrated, usually from 36.5 µM), without a hit: at the highest dose activity change, negative = inhibition, actives largely listed as inhibitors; Vaccinia virus mCherry reporter infection, fluorescence; calls by dose curve; tested in A549 cells; note: % is set by controls: 0 for no effect and ±100 for the full control effect; nearly all actives have a fitted effect of over 35% in size
# NS1 inh: inhibitors of influenza NS1 protein function. 270,000 tested, 0.4% active. Potency, µM (doses to about 46.1 µM), without a hit: top-dose activity, positive = more growth; calls by dose curve; note: actives are rising curves; nearly all actives have a fitted effect of over 50% in size
#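 OD600 was taken as the measure of yeast growth restored by compound in an NS1-expressing S. cerevisiae strain. Cells had been washed out of glucose medium and diluted 1:100 into galactose -URA medium, pH 6.0.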
# Pf growth 96h: P. falciparum growth inhibition at 96 hour, primary screen for plastid delayed-death inhibitors | P. falciparum luciferase reporter growth, 96 h | Potency, µM (doses to about 28.7 µM), without a hit: at the top dose activity change, negative = inhibition, usual class: inhibitors | 320,000 tested, 6.9% active | AID 504834; note: % is set by controls: 0 for no effect and ±100 for the full control effect
#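 Two parasite generations (96 h, 37 C, 5% CO2) of compound exposure in infected erythrocytes (0.05% parasitemia, 2% hematocrit). Luciferase-reporter P. falciparum; decreased luminescence indicates inhibited growth, aimed at apicoplast-acting delayed death.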
# Pf growth 48h: P. falciparum growth inhibition at 48 hours (one generation) | Potency, µM (highest dose often 28.7 µM), for the others: top-dose activity change, negative = inhibition, hits mostly inhibitors | AID 504832 | 310,000 tested, 5.9% active | P. falciparum luciferase growth in erythrocytes, 48 h; note: % is set by controls: 0 for no effect and ±100 for the full control effect
#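 First compound was added to culture medium, then infected red cells at 0.1% parasitemia and 2% hematocrit (final). After incubation at 37 C under 5% CO2, luciferase detection reagent was dispensed and light output recorded.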
# Numbers without * were called inactive; i = inactive; ? = inconclusive; / = not tested or not shown; ! = not confirmed by another sample; [ ] = dose if it differs, or a comment. Shown are actives, neighbours in structure and some others; about 11% of the full set was active somewhere. Unless noted, calls come from the whole dose curve; as a rule, active = well fitted inhibition curve with a large enough effect; inconclusive = small, poorly fitted or top-dose-only effect, or another doubt; inactive = no such curve, though single readings can be large or run the other way. Potency is the fitted concentration of half-maximal effect.
SMILES,HCV inh,Vaccinia Venus,Vaccinia mCherry,NS1 inh,Pf growth 96h,Pf growth 48h
C[C@@H](C(=O)NCc1c(F)cccc1Cl)N1C(=O)N2CCc3c([nH]c4ccccc34)[C@@]2(C)C1=O,11.2µM*,-2.1%,-2.0%,7.9%,?,?
CN1CCc2c(sc3nc(SCC(N)=O)n(-c4ccc(Cl)cc4)c(=O)c23)C1,?,/,/,6.9%,?,28.8%[0.00184 µM]
CCOC(=O)CC1=NN(c2ccccc2)C(=O)/C1=C\c1ccc(N(C)C)cc1,9.0%,/,/,-2.1%,5.86µM*,?
CCN=c1scc(-c2cccs2)n1/N=C/c1cc(OC)ccc1O,5.01µM*,-13.7%,-1.6%,-15.6%,13.3%,114.7%
Cc1cc(/C(=N/O)C(C)(C)NO)ccc1Cl,10.7%,/,/,1.7%,0.0%,-16.5%
Fc1ccc(N/N=C(/c2ccccc2)c2ccccn2)cc1,?,-6.6%,-16.0%,2.2%,5.22µM*,?
COC(=O)[C@H]1[C@H]2C[C@H]3c4[nH]c5ccccc5c4CCN3C[C@H]2CC[C@@H]1O,-11.4%,-11.2%,-23.7%,-3.1%,1.51µM*!,-4.5%
CCn1cc(C2=NCC(C)O2)c2ccccc21 (stereo not given),14.1µM*,/,/,-6.2%,?,0.5%
COc1ccc(C)c2sc(NC(=O)CCS(=O)(=O)c3ccccc3)nc12,?,?,?,7.1%,5.22µM*,-20.6%
c1ccc(-c2ccccc2OCCOCCN2CCc3ccccc3C2)cc1,?,-24.8%,?,-13.1%,?,?
Oc1cccc(/C=N/c2c(-c3ccco3)nc3ccccn23)c1,-7.1%,1.6%,-17.1%,23.2%,?,?
CC(=O)N1c2ccc(S(=O)(=O)N3CCCCC3)cc2CC1C(=O)Nc1cccc(C)c1 (stereo not given),-23.0%,/,/,8.7%,-27.0%,?
CC(C)c1nc2oc3c(NCc4cccnc4)ncnc3c2c2c1CCC2,7.08µM*,/,/,10.5%,-0.4%,-5.1%
Cc1ccc(C(=O)N(C)CC(=O)Nc2cccc(F)c2)cc1S(=O)(=O)N1CCCCC1,-18.0%,-8.6%,i,/,-28.3%,-4.8%
Cc1ccc(O)c(CNc2cccc3cccnc23)c1,?,-16.4%,-7.1%,-40.4%,?,?
COc1ccnc2c1c(=O)n(Cc1ccccc1Cl)c(=O)n2C,-2.2%,/,/,-21.6%,9.3%,4.6%
CCS(=O)(=O)c1nc(S(=O)(=O)c2ccc(Cl)cc2)c(NCc2ccco2)s1,2.5%,2.6%,-12.3%,1.4%,?,?
COc1ccc(NC(=S)NC(NC(=O)c2ccc(Cl)cc2Cl)C(Cl)(Cl)Cl)c([N+](=O)[O-])c1 (stereo not given),?,?,-24.5%,1.2%,-17.1%,/
CN(C)S(=O)(=O)c1cccc(NC(=O)c2cncc(Br)c2)c1,?,-15.1%,i,14.2%,64.1%,24.8%
Nc1ccc(S(N)(=O)=O)cc1,33.8%,-8.3%,-5.4%,/,?,-11.4%
COc1ccc(NC(=O)COc2ccccc2Cc2ccccc2)cc1S(N)(=O)=O,10µM*,-29.5%,?,3.2%,?,?
COc1ccc(N=C2C(=Nc3ccc(OC)cc3)N(c3ccc(OC)cc3)C(=S)N2c2ccccc2)cc1,?,-15.5%,-23.9%,-12.2%,/,28.3%
O=C(CN1C(=O)NC2(CCCCC2)C1=O)Nc1cc(C(F)(F)F)ccc1N1CCCC1,-21.2%,-20.0%,-0.5%,/,-16.3%,2.3%
COc1ccc(Nc2nc(-c3ccccc3)nc3ccccc23)cc1,?,-26.4%,-12.3%,-49.8%,?,?
CN(C)CCCN(C(=O)c1cc(-c2cccs2)nc2ccccc12)c1nc2c(F)cccc2s1,12.3%,-28.0%,?,-27.3%,?,?
SMILES,HCV inh,Vaccinia Venus,Vaccinia mCherry,NS1 inh,Pf growth 96h,Pf growth 48h
COC(=O)C1=CN(c2ccc(OC)cc2)C=C(C(=O)OC)C1c1ccc([N+](=O)[O-])cc1,-3.4%,-17.7%,i,-0.6%,4.15µM*,13.1µM*
COc1ccc(-c2nc3c(c(=O)[nH]c(=O)n3Cc3ccccc3)n2Cc2ccccc2)cc1,12.6µM*,/,/,-18.5%,/,?
O=C(Nc1ccc2[nH]c(=O)[nH]c2c1)c1ccc(Br)o1,22.1%,/,/,-6.7%,?,32.1%
COc1ccc(C(=O)N2CCN(c3nc4cc(C)ccc4cc3C#N)CC2)c(OC)c1,?,-24.1%,?,-39.4%,-2.5%,2.08µM*
COC(=O)C1=C(C)N(C)C(=O)NC1c1ccccc1 (stereo not given),?,8.6%,/,5.7%,57.3%,-6.4%
CCOC(=O)C1=C(C)NC2=C(C(=O)C(C(=O)OCC)C(c3ccccc3OC)C2)C1c1ccccn1 (stereo not given),-7.5%,-13.8%,-15.3%,-16.4%,3.7µM*,4.15µM*
N#CCCN1CCN(C(CNS(=O)(=O)c2ccc(Cl)cc2)c2ccccc2)CC1 (stereo not given),12.9%,-21.4%,/,-13.5%,5.22µM*,-18.5%
C/C(=N\NC(=O)c1c[nH]c2ccccc12)c1ccccn1,?,?,10µM*,/,?,?
Cc1ccc(-c2ccc(/C=N\NC(=O)c3cc4c(ccc5ccccc54)o3)o2)cc1[N+](=O)[O-],?,8.6%,/,15.3%,2.94µM*,?
O=C(O)CCCCCNS(=O)(=O)c1cccc2c1C(=O)c1ccccc1C2=O,-15.9%,5.01µM*,4.47µM*,7.5%,-21.1%,20.7%
NC(=O)CCCn1c(C(=O)c2cc(Cl)c(N)c(Cl)c2)c2ccc(C(F)(F)F)cc2[n+]1[O-],-13.2%,-12.2%,-13.4%,/,4.65µM*,5.86µM*
COc1ccc(NC(=O)/C(Cl)=C(/Cl)S(=O)(=O)Cc2ccccc2)cn1,3.55µM*,22.4µM*,/,-200.2%,-13.2%,/
COc1ccc(OC)c(S(=O)(=O)N2CCN(c3ccccc3OC)CC2)c1,21.7%,-9.1%,-20.7%,-7.2%,-10.2%,8.2%
COCC(C)n1c(C)cc(C(=O)COc2ccc(S(=O)(=O)N3CCOCC3)cc2Cl)c1C (stereo not given),14.1µM*,-13.5%,-15.7%,12.9%,/,13.1µM*
COc1ccc(NC(=O)Nc2ccccc2SC)c(OC)c1,?,-12.8%,-13.5%,5.4%,0.0%,-4.2%
CN1CCN(CC(=O)Nc2ccc(Cl)cc2Cl)CC1,?,-6.1%,-14.0%,3.0%,9.28µM*,14.8%
CN(C)CCNC(=O)Cn1nc(C(F)F)cc1C1CC1,6.8%,-8.9%,-12.7%,-10.3%,/,20.6%
CC(=O)N/C(N)=N/c1nc2cc(C)ccc2o1,19.9%,/,/,4.1%,273.9%,214.0%
CC(=O)c1ccc(C(=O)Nc2ccc(N3CCOCC3)cc2)cc1,-8.8%,-5.8%,/,22.1%,53.3%,-10.3%
